Screening data deposited in PubChem BioAssay by The Scripps Research Institute Molecular Screening Center.
Compounds with a hit are over-represented: about 3.5% of the library has one in this group of screens.
MITF primary: blocks human microphthalmia-associated transcription factor; AID 1259374; 0.91% of 650,000 active; AlphaScreen MITF homodimerization, bead proximity signal; O75030; inhibition, % at 2.6 µM; in the data active = inhibition above about 50%;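 note: 0% = vehicle wells with protein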
TEAD-YAP inh: TEAD-YAP interaction inhibition | HEK-TIYL cells, TEAD-Gal4/YAP UAS-luciferase luminescence | inhibition, % at 9.12 µM | 1.4% of 640,000 active; in the data active = inhibition above about 32%;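 note: 0% = median of test compound wells and 100% = reference inhibitor wells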
GPR151 activ: human GPR151 activation. PathHunter beta-arrestin GPR151 cells, luminescence. activation, % at 11.2 µM. AID 1508602. Q8TDV0. 1% of 650,000 active; in the data active = activation above about 4.9%;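 note: 0% = median of compound wells and 100% = cells with positive control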
Target sequence (Q8TDV0 whole entry, looked up): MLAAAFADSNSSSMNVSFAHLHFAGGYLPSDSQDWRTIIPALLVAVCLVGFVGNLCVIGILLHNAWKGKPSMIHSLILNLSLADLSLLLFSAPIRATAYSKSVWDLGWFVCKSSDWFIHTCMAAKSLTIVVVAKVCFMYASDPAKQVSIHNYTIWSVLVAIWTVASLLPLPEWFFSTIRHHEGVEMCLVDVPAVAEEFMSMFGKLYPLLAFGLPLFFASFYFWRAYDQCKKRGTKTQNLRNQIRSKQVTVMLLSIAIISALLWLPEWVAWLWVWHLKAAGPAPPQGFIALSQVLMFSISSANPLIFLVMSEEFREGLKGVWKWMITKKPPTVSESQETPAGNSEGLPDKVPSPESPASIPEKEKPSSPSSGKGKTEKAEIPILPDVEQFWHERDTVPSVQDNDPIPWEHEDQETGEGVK
FBW7 act: activators of human E3 ligase FBW7; Q969H0; AlphaScreen FBW7–phospho-cyclin E peptide binding, activator screen; normalized activity (activation), % at 26.1 µM; 0.13% of 650,000 active; AID 1259310; in the data active = normalized activity above about 1.9%;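 note: purified mutant Fbw7 with reduced substrate affinity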
GPR151 conf act: confirmation of human GPR151 activators; GPR151 PathHunter beta-arrestin cells, luminescence, 90 min; % of EA-reagent control over plate median; AID 1508609; 6,700 tested, under 10 active; activation, % at 11.2 µM; shares compounds with GPR151 activ;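 active = mean percent activation across replicates above the confirmation screen cutoff of 4.91%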
GPR119 ag: GPR119 activation, counter-screen for GPR151 activators. shares compounds with GPR151 activ. GPR119 PathHunter beta-arrestin cells, luminescence, 90 min; 0 = compound-well median, 100 = enzyme-acceptor control. activation, % at 11.2 µM. 0.3% of 6,700 active. AID 1508611;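 active = mean percent activation in the counterscreen above 29.09%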;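 note: counterscreen on off-target GPR119 to flag nonselective hits from the GPR151 activator screen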
* = called active by the depositor; . = not tested or not shown.

SMILES	MITF primary	TEAD-YAP inh	GPR151 activ	FBW7 act	GPR151 conf act	GPR119 ag
Cc1csc(S(=O)(=O)N2CCC(CO)(Cc3ccccc3Cl)CC2)c1	-3	-10	27*	0	-1	-7
O=C(CN1C(=O)c2ccccc2C1=O)Nc1nc(-c2ccc(-c3ccccc3)cc2)cs1	6	-16	0	0	.	.
CCOC(=O)C(C)Oc1ccc2c(=O)c(Oc3cccc(OC)c3)coc2c1 (stereo not given)	4	-3	11*	0	0	0
COc1cc(CO)c(Br)cc1OCc1ccccc1	9	-27	1	0	.	.
Cc1ccc(Oc2nc3ccccn3c(=O)c2/C=C(\C#N)C(=O)N2CCOCC2)cc1	3	2	4.9*	0	-1	-10
CC1=C(C(=O)OCC2CCCO2)C(c2cccc(Cl)c2)NC(=O)N1 (stereo not given)	12	-4	1	0	.	.
CC(=O)N1/C(=C/c2ccncc2)C(=O)c2ccccc21	5	-1	-2	0	.	.
COC(=O)c1c(NC(=O)c2cc3ccccc3oc2=O)sc(C)c1C	14	-6	-1	0	.	.
O=C1CCCN1CCCNc1nc(NCCN2CCOCC2)c2ncn(CCN3CCCC3=O)c2n1	2	-9	6.4*	0	0	-11
CC(=O)Nc1cccc2c1C(=O)c1cccc(NC(C)=O)c1C2=O	-9	3	-1	0	.	.
O=C(CCCC(=O)N/N=C/c1cccc([N+](=O)[O-])c1)N/N=C/c1cccc([N+](=O)[O-])c1	-8	6	14*	0	1	2
N/N=C(\Cc1ccc2ccccc2n1)c1ccccc1	8	-53	1	0	.	.
O=C(O)c1ccc(Oc2ccc(N3C(=O)c4ccc(Oc5ccc([N+](=O)[O-])cc5)cc4C3=O)cc2)cc1	1	-5	1	0	.	.
O=C(O)CC1c2ccccc2CCN1S(=O)(=O)c1ccc(Cl)cc1 (stereo not given)	9	-1	6.0*	0	2	12
CCc1ccccc1NC(=S)Nc1nc2ccc(F)cc2s1	-3	46*	5.5*	0	0	-8
COc1cccc(NC(=O)CN2C(=O)C(c3ccc(C)cc3)=NC23CCCCC3)c1	1	19	1	0	.	.
CCN1CCN(C(=O)CN(c2ccccc2Cl)S(C)(=O)=O)CC1	20	3	0	0	.	.
COc1ccccc1NC(=O)CSc1nc2ccsc2c(=O)n1-c1ccc(Cl)cc1	-4	0	5.6*	0	1	10
COC(=O)CSc1nnc(CNC(=O)c2cccc(C)c2)n1C	5	2	1	0	.	.
Cc1ccc(CN2CCN(C3CCCC3)CC2)cc1	38	1	1	0	.	.
CCN(C(=S)NCCOC)c1cccc2ccccc12	16	-6	14*	1	-2	-13
CCCCCCSc1nc2sc3c(c2c(=O)n1-c1ccc(OC)cc1)CC(C)(C)OC3	-6	3	9.7*	0	1	16
Cn1c(=O)c(=O)n(C)c2cc(S(=O)(=O)CCC(=O)NCc3ccccc3)ccc21	-18	-10	6.1*	1	0	-4
COc1ccc(CNC(=O)c2cc(-c3cn[nH]c3)ccc2NC(=O)C2COc3ccc(OC)cc3C2)cc1 (stereo not given)	9	-8	0	0	.	.
Cc1ccc(-c2cccc(CN3CCN(C)C(CCO)C3)c2)o1 (stereo not given)	6	0	8.8*	0	-1	-7
SMILES	MITF primary	TEAD-YAP inh	GPR151 activ	FBW7 act	GPR151 conf act	GPR119 ag
CC(=O)Nc1ccc(Nc2nc(NCCCN3CCCC3=O)nc3c2ncn3C2CCCCC2)cc1	-3	-11	-3	0	.	.
COc1ccccc1C(=O)Nc1ccnn1C1CCN(Cc2ccc3nsnc3c2)CC1	5	6	5.6*	0	1	7
CCc1ccccc1N(C(C)=O)C1C=CS(=O)(=O)C1 (stereo not given)	2	0	5	0	.	.
COc1cccc(C2CC(c3ccc(Br)cc3)=NN2S(C)(=O)=O)c1OC (stereo not given)	8	-1	0	0	.	.
CCOc1cc(C2CC(=O)NC3=C2C(=O)CC(c2ccc(OC)c(OC)c2)C3)ccc1O (stereo not given)	17	-1	6.3*	0	0	1
Cc1ccoc1C(=O)NCCNC(=O)c1occc1C	7	1	0	0	.	.
